# From ChEMBL document CHEMBL3988442, “University of Dundee, Small-Polar-MMV Screening Library” (2021)
# For some of these results: Potency and affinity values are given separately.
# Tests used:
# Parameters in all cases: scale not given: direction of the effect not stated beside the values
# [1] = biological target: Protein translocase subunit SecA (Escherichia coli (strain K12)) (UniProt P10408); experiment: Assay to Identify E. coli SecA ATPase Inhibitors; type: functional; settings: 30 µM
# [2] = biological target: T1, Ubiquitin-activating enzyme e1, putative (Leishmania donovani (strain BPK282A1)) (UniProt E9BSI1); experiment: Leishmania donovani Ubiquitin Activating Enzyme (LdE1); type: functional; settings: 30 µM
# T1 sequence (whole entry): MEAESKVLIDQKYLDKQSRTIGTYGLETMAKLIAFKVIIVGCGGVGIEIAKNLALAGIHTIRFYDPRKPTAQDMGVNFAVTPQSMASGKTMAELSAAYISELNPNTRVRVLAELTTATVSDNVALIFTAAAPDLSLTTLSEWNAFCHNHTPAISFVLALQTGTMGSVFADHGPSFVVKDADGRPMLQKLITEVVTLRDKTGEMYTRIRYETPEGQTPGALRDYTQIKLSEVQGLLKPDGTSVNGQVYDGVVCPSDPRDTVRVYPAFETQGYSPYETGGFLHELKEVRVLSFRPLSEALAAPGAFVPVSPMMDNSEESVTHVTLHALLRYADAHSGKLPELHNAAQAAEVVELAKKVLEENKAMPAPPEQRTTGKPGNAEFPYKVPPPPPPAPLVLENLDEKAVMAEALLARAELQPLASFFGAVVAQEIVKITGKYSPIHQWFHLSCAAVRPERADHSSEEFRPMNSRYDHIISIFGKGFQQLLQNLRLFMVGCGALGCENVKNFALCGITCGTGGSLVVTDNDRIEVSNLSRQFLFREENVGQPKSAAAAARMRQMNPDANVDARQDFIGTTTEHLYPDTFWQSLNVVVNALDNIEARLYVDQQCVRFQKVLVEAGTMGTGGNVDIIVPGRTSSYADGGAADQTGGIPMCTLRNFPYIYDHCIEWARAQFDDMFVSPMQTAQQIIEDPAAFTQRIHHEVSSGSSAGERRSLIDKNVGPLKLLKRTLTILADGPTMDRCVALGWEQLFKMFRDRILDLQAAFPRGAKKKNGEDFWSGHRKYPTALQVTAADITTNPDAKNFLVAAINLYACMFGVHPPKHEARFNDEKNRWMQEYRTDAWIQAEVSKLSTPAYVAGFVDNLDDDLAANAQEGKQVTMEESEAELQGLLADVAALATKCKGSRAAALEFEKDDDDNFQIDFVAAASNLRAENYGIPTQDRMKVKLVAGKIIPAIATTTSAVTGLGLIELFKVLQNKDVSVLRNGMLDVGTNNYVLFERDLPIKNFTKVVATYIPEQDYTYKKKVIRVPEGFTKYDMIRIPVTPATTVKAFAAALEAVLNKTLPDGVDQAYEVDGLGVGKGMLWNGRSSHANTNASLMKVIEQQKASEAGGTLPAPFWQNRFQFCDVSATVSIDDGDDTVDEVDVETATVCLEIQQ
# [3] = biological target: T2, Aspartate--tRNA(Asp/Asn) ligase (Mycobacterium tuberculosis (strain ATCC 25618 / H37Rv)) (UniProt P9WFW3); experiment: Assay for Asp RNA synthetase-1 from Mycobacterium tuberculosis; type: functional; settings: 30 µM; note: in the data most compounds retested in dose-response had high values
# T2 sequence (whole entry): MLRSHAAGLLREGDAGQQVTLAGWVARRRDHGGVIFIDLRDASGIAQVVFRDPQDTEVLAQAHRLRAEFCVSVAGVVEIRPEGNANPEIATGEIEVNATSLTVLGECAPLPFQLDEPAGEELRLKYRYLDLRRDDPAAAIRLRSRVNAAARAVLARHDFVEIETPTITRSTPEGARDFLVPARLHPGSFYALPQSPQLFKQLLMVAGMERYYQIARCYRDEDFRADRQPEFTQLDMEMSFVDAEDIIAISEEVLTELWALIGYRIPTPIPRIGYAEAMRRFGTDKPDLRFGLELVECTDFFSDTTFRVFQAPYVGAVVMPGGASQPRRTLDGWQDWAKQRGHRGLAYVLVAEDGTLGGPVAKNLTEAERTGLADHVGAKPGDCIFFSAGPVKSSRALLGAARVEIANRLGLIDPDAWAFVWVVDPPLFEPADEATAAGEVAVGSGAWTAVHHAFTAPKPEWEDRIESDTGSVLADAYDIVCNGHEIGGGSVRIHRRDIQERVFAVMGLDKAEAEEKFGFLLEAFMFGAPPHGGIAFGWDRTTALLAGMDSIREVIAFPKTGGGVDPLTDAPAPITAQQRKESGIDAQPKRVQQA
# [4] = biological target: AMP-activated protein kinase, AMPK (Homo sapiens) (UniProt P54646+O43741+P54619+Q9UGJ0+Q9Y478+Q13131+Q9UGI9); experiment: AMP-dependent Kinase enzyme assay. An in vitro enzyme assay that detects ADP turnover that is directly proportional to AMPK activity. This uses naive AMPK that is activated during the assay with MK-8722; type: functional; settings: 30 µM
# [5] = biological target: Sialic acid-binding Ig-like lectin 9 (Homo sapiens) (UniProt Q9Y336); experiment: Hs-Siglec9 ALPHAscreen SOP 20170721; settings: 10 µM
# Sequence of Sialic acid-binding Ig-like lectin 9 (Homo sapiens) (Q9Y336 whole entry): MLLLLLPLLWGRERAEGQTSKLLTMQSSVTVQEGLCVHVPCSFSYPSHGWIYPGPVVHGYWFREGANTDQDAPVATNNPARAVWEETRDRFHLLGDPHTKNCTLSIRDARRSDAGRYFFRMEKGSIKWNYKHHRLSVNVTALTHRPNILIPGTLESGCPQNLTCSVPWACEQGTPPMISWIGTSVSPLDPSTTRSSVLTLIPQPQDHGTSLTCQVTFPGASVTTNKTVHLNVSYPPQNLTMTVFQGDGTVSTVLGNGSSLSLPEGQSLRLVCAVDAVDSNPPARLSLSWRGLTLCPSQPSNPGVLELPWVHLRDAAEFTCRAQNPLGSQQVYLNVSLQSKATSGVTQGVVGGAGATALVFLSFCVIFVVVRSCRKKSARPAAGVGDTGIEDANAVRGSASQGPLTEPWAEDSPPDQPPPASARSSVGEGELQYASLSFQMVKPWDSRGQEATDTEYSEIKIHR
# Trypanosoma cruzi = experiment: Trypanosoma cruzi phosphomannomutase and mannose-1-phosphate guanylyltransferase assay; type: functional; settings: 10 µM
# [6] = biological target: T3, Arginase-2, mitochondrial (Homo sapiens) (UniProt P78540); experiment: in vitro enzyme assay to detect the production of urea directly proportional to the activity of Arginase II; type: functional; settings: 33.3 µM; note: in the data most compounds retested in dose-response had high values
# T3 sequence (whole entry): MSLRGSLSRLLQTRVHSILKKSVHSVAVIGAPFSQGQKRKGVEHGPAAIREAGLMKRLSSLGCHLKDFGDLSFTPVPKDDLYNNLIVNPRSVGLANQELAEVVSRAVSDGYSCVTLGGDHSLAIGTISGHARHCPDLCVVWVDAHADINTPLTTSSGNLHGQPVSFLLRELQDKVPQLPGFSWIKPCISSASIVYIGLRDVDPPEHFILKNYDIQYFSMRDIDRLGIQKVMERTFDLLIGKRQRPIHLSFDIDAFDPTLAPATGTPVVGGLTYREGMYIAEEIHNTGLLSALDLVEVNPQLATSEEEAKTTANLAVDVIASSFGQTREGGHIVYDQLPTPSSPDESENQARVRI
# [7] = biological target: T4, Proteasome subunit beta (Trypanosoma cruzi) (UniProt O96673); experiment: Trypanosoma cruzi proteasome chymotrypsin-like activity (TcProtChymo) assay.; note: in the data most compounds retested in dose-response had high values; type: functional; settings: 9.37 µM
# T4 sequence (whole entry): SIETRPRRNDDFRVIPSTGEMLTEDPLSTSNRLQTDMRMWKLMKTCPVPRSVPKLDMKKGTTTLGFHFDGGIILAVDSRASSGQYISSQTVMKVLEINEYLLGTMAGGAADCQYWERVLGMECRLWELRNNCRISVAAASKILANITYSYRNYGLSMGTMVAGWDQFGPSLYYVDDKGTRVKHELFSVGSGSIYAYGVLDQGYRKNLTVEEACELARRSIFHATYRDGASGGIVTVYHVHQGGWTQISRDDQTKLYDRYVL
# Homo sapiens = species on record: Homo sapiens; experiment: To identify inhibition of the IFN signalling (Jak-Stat) pathway via expression of an eGFP reporter gene under the control of an IFN-stimulated response element (ISRE) containing MxA promoter.; type: functional; settings: 30 µM
# [8] = biological target: Shiga toxin 2 (Escherichia coli O157:H7) (UniProt P09385+P09386); experiment: E. coli 0.157:H7 Shiga Toxin SOP - stx2 screening assay; type: functional; settings: 30 µM
# [9] = biological target: T5, Tyrosyl-tRNA synthetase, putative (Trypanosoma cruzi (strain CL Brener)) (UniProt Q4DSP6); experiment: Trypanosoma cruzi tyrosyl tRNA synthetase (TcYRS) _High Tyrosine SOP; type: functional; settings: 30 µM; note: in the data most compounds retested in dose-response had high values
# T5 sequence (whole entry): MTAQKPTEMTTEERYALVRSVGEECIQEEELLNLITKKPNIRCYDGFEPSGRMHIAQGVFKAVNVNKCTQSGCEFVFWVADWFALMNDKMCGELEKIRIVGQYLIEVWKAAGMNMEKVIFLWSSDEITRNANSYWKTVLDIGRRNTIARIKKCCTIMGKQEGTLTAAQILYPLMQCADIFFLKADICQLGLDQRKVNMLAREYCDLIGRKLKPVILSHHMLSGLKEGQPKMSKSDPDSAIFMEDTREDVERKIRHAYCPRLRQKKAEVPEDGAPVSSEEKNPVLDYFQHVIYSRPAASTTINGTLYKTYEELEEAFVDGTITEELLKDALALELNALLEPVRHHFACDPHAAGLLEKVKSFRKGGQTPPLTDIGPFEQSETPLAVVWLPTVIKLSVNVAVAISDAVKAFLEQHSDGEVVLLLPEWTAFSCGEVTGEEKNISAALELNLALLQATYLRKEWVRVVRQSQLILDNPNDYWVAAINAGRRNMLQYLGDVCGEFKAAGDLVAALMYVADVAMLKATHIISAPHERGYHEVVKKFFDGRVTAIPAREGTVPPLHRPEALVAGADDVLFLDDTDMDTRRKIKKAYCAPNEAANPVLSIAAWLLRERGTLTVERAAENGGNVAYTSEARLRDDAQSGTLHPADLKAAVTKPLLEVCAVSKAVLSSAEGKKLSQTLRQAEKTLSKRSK
# [10] = biological target: T5, Tyrosyl-tRNA synthetase, putative (Trypanosoma cruzi (strain CL Brener)); experiment: Trypanosoma cruzi tyrosyl tRNA synthetase (TcYRS) SOP; type: functional; settings: 30 µM
# [11] = biological target: Chromo domain-containing protein 1 (Saccharomyces cerevisiae (strain ATCC 204508 / S288c) (Baker's yeast)) (UniProt P32657); experiment: ScCHD-1 Enzyme Inhibition Assay; type: functional; settings: 30 µM; note: in the data most compounds retested in dose-response had high values
# Sequence of Chromo domain-containing protein 1 (Saccharomyces cerevisiae (strain ATCC 204508 / S288c) (Baker's yeast)) (P32657 whole entry, the tested form may be a part): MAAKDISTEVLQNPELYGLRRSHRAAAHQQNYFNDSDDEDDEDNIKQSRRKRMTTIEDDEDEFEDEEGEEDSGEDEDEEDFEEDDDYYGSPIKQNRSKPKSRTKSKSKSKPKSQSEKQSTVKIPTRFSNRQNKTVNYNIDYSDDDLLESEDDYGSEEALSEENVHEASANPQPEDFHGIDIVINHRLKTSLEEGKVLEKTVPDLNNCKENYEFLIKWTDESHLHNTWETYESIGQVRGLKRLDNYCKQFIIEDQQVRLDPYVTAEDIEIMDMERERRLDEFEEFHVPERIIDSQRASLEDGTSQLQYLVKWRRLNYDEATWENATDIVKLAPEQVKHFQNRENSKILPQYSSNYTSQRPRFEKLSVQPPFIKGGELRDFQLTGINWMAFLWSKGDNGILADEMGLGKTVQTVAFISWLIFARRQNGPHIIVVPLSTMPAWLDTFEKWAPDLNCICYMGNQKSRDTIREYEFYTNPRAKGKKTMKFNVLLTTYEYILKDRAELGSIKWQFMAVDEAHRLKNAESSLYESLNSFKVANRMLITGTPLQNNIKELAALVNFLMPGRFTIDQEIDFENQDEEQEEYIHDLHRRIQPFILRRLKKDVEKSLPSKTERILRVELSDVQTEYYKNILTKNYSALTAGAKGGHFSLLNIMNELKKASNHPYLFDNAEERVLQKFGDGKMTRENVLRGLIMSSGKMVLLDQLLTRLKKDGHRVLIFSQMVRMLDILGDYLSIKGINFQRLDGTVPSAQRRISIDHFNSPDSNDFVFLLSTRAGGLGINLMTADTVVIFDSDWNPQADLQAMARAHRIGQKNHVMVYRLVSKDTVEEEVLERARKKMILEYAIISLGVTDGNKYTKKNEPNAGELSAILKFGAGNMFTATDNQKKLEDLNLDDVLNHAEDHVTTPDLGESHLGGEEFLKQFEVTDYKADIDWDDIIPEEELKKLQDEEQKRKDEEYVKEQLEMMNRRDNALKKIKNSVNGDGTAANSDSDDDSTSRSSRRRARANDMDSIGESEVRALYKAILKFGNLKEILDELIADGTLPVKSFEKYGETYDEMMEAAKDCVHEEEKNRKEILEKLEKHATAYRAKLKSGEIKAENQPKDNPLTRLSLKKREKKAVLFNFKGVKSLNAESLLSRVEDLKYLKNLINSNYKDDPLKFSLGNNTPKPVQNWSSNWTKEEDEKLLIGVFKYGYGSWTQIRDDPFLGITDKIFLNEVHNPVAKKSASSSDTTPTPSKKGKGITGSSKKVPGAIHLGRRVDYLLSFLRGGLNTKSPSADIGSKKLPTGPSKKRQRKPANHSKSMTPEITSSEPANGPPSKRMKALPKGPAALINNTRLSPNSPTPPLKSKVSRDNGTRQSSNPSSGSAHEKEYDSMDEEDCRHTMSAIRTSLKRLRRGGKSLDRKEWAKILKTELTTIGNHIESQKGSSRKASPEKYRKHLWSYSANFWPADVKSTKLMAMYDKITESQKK
# Sequence of Protein translocase subunit SecA (Escherichia coli (strain K12)) (P10408 whole entry): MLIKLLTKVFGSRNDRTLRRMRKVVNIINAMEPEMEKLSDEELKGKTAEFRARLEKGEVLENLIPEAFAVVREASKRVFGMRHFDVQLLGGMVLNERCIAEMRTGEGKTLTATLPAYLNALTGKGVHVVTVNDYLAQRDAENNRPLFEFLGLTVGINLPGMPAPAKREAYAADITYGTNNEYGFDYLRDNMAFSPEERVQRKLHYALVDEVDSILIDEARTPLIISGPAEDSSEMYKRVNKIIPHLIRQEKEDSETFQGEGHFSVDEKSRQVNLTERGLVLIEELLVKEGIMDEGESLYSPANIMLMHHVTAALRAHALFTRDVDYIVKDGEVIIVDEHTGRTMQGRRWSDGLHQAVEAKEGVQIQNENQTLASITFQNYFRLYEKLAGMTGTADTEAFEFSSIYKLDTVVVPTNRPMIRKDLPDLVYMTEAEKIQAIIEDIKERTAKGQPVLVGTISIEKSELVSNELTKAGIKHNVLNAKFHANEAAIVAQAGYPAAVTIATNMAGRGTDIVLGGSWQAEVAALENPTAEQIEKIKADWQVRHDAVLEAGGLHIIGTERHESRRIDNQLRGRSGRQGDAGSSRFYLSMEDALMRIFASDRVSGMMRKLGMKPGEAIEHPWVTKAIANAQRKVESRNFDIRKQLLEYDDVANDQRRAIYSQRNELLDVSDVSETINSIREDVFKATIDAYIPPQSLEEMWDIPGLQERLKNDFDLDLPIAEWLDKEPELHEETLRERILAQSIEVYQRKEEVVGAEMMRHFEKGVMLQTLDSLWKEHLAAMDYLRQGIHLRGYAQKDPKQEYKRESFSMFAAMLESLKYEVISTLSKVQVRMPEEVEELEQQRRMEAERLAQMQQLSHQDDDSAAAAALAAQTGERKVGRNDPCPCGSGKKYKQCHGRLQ
Structure (SMILES),Percent Effect [1] [%],Percent Effect [2] [%],Percent Effect [3] [%],Percent Effect [4] [%],Percent Effect [5] [%],Percent Effect (Trypanosoma cruzi) [%],Percent Effect [6] [%],Percent Effect [7] [%],Percent Effect (Homo sapiens) [%],Percent Effect [8] [%],Percent Effect [9] [%],Percent Effect [10] [%],Percent Effect [11] [%]
CCN1CCC2(COCc3cnc(-c4cccnc4)nc32)C1 (stereo not given),-4.12,10.8,3.74,3.75,1,-2.44,-4.78,19.9,5.19,8.79,3.24,10.3,2.57
CN(C)[C@@H]1CCN(C(=O)Cc2ccc(F)cc2)[C@H]1Cc1cnn(C)c1,-0.511,13.3,7.04,9.81,-9.25,-4.72,-1.63,12.8,-1.72,-6.42,3.19,6.41,1.98
c1ccc(CO[C@H]2CO[C@@]3(CCN(Cc4ccoc4)C3)C2)nc1,-1.82,14.7,2.15,3.34,5.22,-1.38,-7.57,10.2,-27.8,-30.9,-1.06,12.8,-9.15
Cc1csc(CN2CCC[C@]3(C[C@H](Oc4ccccn4)CO3)C2)n1,0.108,16.4,2.42,-0.448,1.76,3.57,2.4,3.85,21.9,-19.3,3.12,21,-4.03
Cc1cccc(CO[C@@H]2CC[C@H]3[C@H]2OCCN3Cc2ccsc2)n1,-6.22,21.3,0.204,-3.76,1.99,4.44,-38.9,13.3,20.3,-20.4,3.12,15,-6.6
COCc1cncc2c1CCN(Cc1ccccn1)C2,-5.11,5.41,3.14,-2.9,-3.72,-0.391,4.58,14.4,2.95,-55.7,14.8,23.2,1.79
COc1cc(CNCC(O)c2ccc(C)cc2)cc2c1OCCO2 (stereo not given),-5.58,24.3,-2.36,11,14.6,2.32,-3.88,16.3,8.18,-34.2,6.93,18.3,-6.66
c1ccc(CN2C[C@@H]3OCCN(c4ncccn4)[C@@H]3C2)nc1,-3.31,5.33,-0.456,12.4,1.5,-4.53,-1.17,-2.73,6.09,1.03,6.38,8.97,-1.36
Cn1cc(C(=O)N2CC[C@@H]3[C@@H]2CCN3Cc2cccnc2)cn1,-4.7,8.11,1.51,4.43,1.46,-2.83,0.955,17.7,-13.9,-2.5,3.24,12.8,0.704
O=C1[C@H]2CN(CC3CC3)C[C@H]2CN1c1ccsc1,-6.19,-2.7,1.21,4.91,-3.17,-2.44,-1.59,6.27,-11.2,-5.46,3.24,0,5.84
